In PubChem BioAssay (NCI):
Compounds without any hit were thinned out: in the full panel of roughly 83,000, 20% have a hit.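 Note: values are percent growth. 100 is the growth of untreated cells, values between 100 and 0 indicate rising inhibition; between -100 and 0 indicates cell death.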 Calls of active or inactive are those of the source. How the source made its calls: active means growth percent below 10; inactive means the rest.

The compounds below were run on HL-60(TB) leukemia (assay: NCI-60 one-dose screen, 48 h (100 = growth as untreated, 0 = no growth, -100 = all killed)). Conditions: 10 µM unless noted.

Compound	growth
CCCn1cnc2c(c1=N)C(c1ccc(OC)cc1)c1sc3c(C)cccc3c1O2 (configuration not stated)	0.388% (active)
N#Cc1c(-c2cccs2)cc(-c2cnccn2)nc1SCC(=O)N/N=C/c1ccc(Cl)cc1	110% (inactive)
CC[C@]12C=CCN3CC[C@@]4(c5cc(NC(=O)COc6cc(O)c7c(=O)cc(-c8ccccc8)oc7c6)c(OC)cc5N(C)[C@H]4[C@@](O)(C(=O)OC)[C@@H]1OC(C)=O)[C@@H]32	-44.9% (active)
O=C(CCCCCCN1CC(=O)N2[C@@H](C3CC3)c3[nH]c4ccccc4c3C[C@H]2C1=O)NO	31.8% (inactive)
NS(=O)(=O)c1nnc(/N=C/c2c(O)[nH]c3ccccc23)s1	123% (inactive)
[Cl][Ru].c1ccc(-c2cccc(-c3ccccn3)n2)nc1.c1ccc(-c2ccnc3c2ccc2c(-c4ccccc4)ccnc23)cc1	-10.5% (active)
COc1cc(OC)c(S(N)(=O)=O)cc1C(=O)/C=C/c1ccccc1	5.25% (active)
CCN(CC)c1ccc2cc(C(=O)NCCOCCOCCOCCn3cc(CCC(=O)Nc4ccc(C(=O)c5ccc(NC(=O)OC(C)(C)C)cc5)cc4)nn3)c(=O)oc2c1	37% (inactive)
Cc1ccc(S(=O)(=O)NCCNc2nc(Nc3ccc(N4CCN(C)CC4)cc3)nc3ccsc23)cc1	86.4% (inactive)
Oc1ccc(CSc2nnc(-c3cnccn3)n2-c2ccccc2)c2cccnc12	14.4% (inactive)
O=S(=O)(Nc1cc(Cl)cc(Cl)c1)c1ccc(-c2cnc(C3CC3)o2)cc1	8.29% (active)
CCOC(=O)c1ccc(NC2=CC(=O)C(C)=C(C)C2=O)cc1	53% (inactive)
